Reference: PubChem BioAssay (NCI)
About 79,000 compounds went through this panel and 15% of them were active in at least one assay; those are over-represented in the sample as a whole. Rule as the data show it: active = growth inhibition above about 70%; inactive = the rest.

How the values were obtained:
[1] = NCI Yeast Anticancer Drug Screen. Data for the rad50 strain (AID 155);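 also: 0% = growth of vehicle-only cultures of the same strain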; settings: S. cerevisiae rad50 strain growth inhibition; at 50.0 µM; active compounds read high
Summary of the method: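 Compounds were tested on a yeast strain with an engineered DNA damage repair alteration; the reported value is growth inhibition normalised to vehicle treatment.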

[2] = NCI Yeast Anticancer Drug Screen. Data for the mec2-1 strain (AID 157); settings: S. cerevisiae mec2-1 strain, at 50.0 µM, active compounds read high
Summary of the method: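 Cells of the genetically defined mec2-1 yeast strain are incubated with test compound. Inhibition of growth is calculated against vehicle-treated controls.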

[3] = NCI Yeast Anticancer Drug Screen. Data for the sgs1 mgt1 strain (AID 161);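 also: 0% = growth of cultures given vehicle only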; settings: S. cerevisiae sgs1 mgt1 strain, at 50.0 µM, active compounds read high
Summary of the method: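 Mutant yeast exposed to compound; growth scored against vehicle-only wells.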

[4] = NCI Yeast Anticancer Drug Screen. Data for the cln2 rad14 strain (AID 165);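 also: 0% = growth equal to vehicle treated cultures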; settings: S. cerevisiae cln2 rad14 strain, at 50.0 µM, active compounds read high
Summary of the method: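 The screen exposed genetically defined yeast (cln2 rad14) to test compounds and scored growth inhibition relative to vehicle-treated controls.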

[5] = NCI Yeast Anticancer Drug Screen. Data for the bub3 strain (AID 167); settings: S. cerevisiae bub3 mutant strain, at 50.0 µM, active compounds read high
Summary of the method: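 Growth of a checkpoint-deficient yeast mutant is measured after compound exposure. Values represent inhibition relative to vehicle.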

[6] = NCI Yeast Anticancer Drug Screen. Data for the mlh1 rad18 strain (AID 175); settings: S. cerevisiae mlh1 rad18 strain growth inhibition; at 50.0 µM; active compounds read high
Summary of the method: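 Compound-treated yeast growth, normalised to vehicle controls. Strain bears defined DNA repair mutations.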

Measured: growth inhibition

CC1(C)Oc2ccc(NC(=O)CCC(N)C(=O)O)cc2O1 (stereo not given)
inactive: [1] -28.2% | [2] -52.7% | [3] -1% | [4] 11.5% | [5] 16.5% | [6] -18.1%

O=C1C(OCc2ccccc2)=C(c2ccccc2)C(=O)N1c1ccccc1
inactive: [1] -1.75% | [2] -13.2% | [3] 2.2% | [4] 24.8% | [5] -11.6% | [6] -9.75%

BrC12CC3CC(CC(C3)C1)C2
inactive: [1] 21.8% | [2] 13.1% | [3] 9.4% | [4] 11.1% | [5] 9.25% | [6] 12.8%

COc1ccc(C2=C(Cl)c3cc(OC)c(OC)cc3C2Cl)cc1OC (stereo not given)
inactive: [1] 41.5% | [2] 18.6% | [3] 21.9% | [4] 26.9% | [5] -6.15% | [6] 17.4%

CCOC(=O)C1C2CCCC(=O)C21 (stereo not given)
inactive: [1] 9% | [2] -4.5% | [3] 3.9% | [4] -56.8% | [5] 12.1% | [6] 3.3%

CC(NC(=O)OCc1ccccc1)NC(=O)OC(C)(C)C (stereo not given)
inactive: [1] -47% | [2] -63.5% | [3] -18.9% | [4] -13.2% | [5] -14.6% | [6] -26.8%

O[C@H]1[C@H]2c3cc4c(cc3CN3CCC(C[C@@H]1O)[C@H]23)OCO4 (stereo not given in full)
inactive: [1] 3.05% | [2] -6.5% | [3] 9.65% | [4] 20.3% | [5] 3.4% | [6] 9.3%

COC(=N)c1nnn(-c2ccccc2)n1
inactive: [1] -8.6% | [2] -8% | [3] -5.05% | [4] -16.1% | [5] 2.05% | [6] -17.9%

O=C1NC(=O)C(F)[CH]([Ge](=[O])[O][Ge](=[O])[CH]2NC(=O)NC(=O)C2F)N1 (stereo not given)
inactive: [1] -7.45% | [2] -8.85% | [3] 0.2% | [4] -7.35% | [5] 0.7% | [6] -17.9%

O=C1CSC(c2ccccc2Br)N1c1nncs1 (stereo not given)
inactive: [1] -5.05% | [2] -5.7% | [3] 1.95% | [4] 0.9% | [5] 13.6% | [6] 7.75%

CC(C)NS(=O)(=O)c1ccc(Cl)cc1
inactive: [1] 11.6% | [2] 1.65% | [3] 12.4% | [4] 0.4% | [5] -1.1% | [6] 1.85%

CCCCCCCCCCCCCCCCCC(=O)OCC1CO1 (stereo not given)
inactive: [1] 23.2% | [2] 10.3% | [3] 21.6% | [4] 13.2% | [5] 18.9% | [6] 21.1%

CCCCCCCCCCCCSC(=O)CCC(=O)O
inactive: [1] -49.5% | [2] -11.9% | [3] 13.8% | [4] -29.9% | [5] 1.85% | [6] 10.1%

N#CC(=NCCO)C1=C(O)c2ccccc2C1=O
inactive: [1] 6.1% | [2] -10.7% | [3] -16.3% | [4] -30.6% | [5] -48% | [6] -12.3%

O=P(O)(O)CCC(O)CO (stereo not given)
inactive: [1] -12.5% | [2] 10.3% | [3] -11.6% | [4] -78.2% | [5] 4.6% | [6] -17.5%

c1ccc(Oc2ccc(-c3ccccc3)cc2)cc1
inactive: [1] -28.9% | [2] -52.9% | [3] 1.8% | [4] -7.85% | [5] -8.55% | [6] -31.3%

Nc1cc2c(C3OC(CO)C(O)C3O)[nH]nc2c(=S)[nH]1 (stereo not given)
inactive: [1] 40.8% | [2] 7.05% | [3] 15.5% | [4] 20.4% | [5] 8.15% | [6] 24.1%

N#CCCn1nc(SCc2ccccc2)c(=O)[nH]c1=O
inactive: [1] -2.6% | [2] 0.3% | [3] 7.65% | [4] 6.3% | [5] -1.65% | [6] 7.85%

OC1(c2ccccc2)C=C(c2ccccc2)C=C(c2ccccc2)O1 (stereo not given)
inactive: [1] -5.95% | [2] 10.7% | [3] -1.05% | [4] 0.9% | [5] 8.05% | [6] -2.55%

c1ccc(N2CCCC2(c2ccccc2)c2ccccc2)cc1
inactive: [1] 29.1% | [2] 11.3% | [3] 47.1% | [4] -11.8% | [5] 22.9% | [6] 28.4%
